Experimental findings from PubChem BioAssay (NCATS) are described below.

Results filed as inconclusive are left out. Calls of active or inactive are those of the source. Unless noted, calls follow the shape of the dose curve; as a rule, active = well fitted curve in the direction sought with a large enough effect; inconclusive = small, poorly fitted or top-dose-only effect, or another doubt; inactive = no such curve, though single readings can be large; an effect the other way counts as inactive or inconclusive.

A short description of test [1]: Confirmation and Secondary Assay for Modulators of Hemoglobin Beta Chain Splicing at IVS2 654 locus (AID 910).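 Also: HeLa cells stably carrying EGFP split by mutant beta-globin IVS2-654 intron; per-well total GFP intensity by laser scanning cytometry after 2-day treatment; % of control where 0% means no effect.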 The method, boiled down:
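Readout: per-well total peak green fluorescence (488 nm ex, 500–520 nm em) from objects 5–250 µm, reflecting correct splicing of an EGFP-654 reporter. Compounds were applied for 2 days at 37 °C to overnight-plated HeLa EGFP-654 cells; controls were DMSO and 500 nM IVS2-654 PNA.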

The nature of test [2]: Confirmation and Secondary Assay for Modulators of Hemoglobin Beta Chain Splicing at IVS2 705 locus (AID 930).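 Also: HeLa cells stably expressing the EGFP-705 splicing reporter; GFP fluorescence per well restored by corrected splicing of the IVS2-705 intron in EGFP; % of control where 0% means no effect.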 Summed up: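 Fluorescence gain (488 nm laser, 500-520 nm PMT) reflects restored correct splicing of a mutant IVS2-705 intron inside EGFP in stably transfected HeLa cells after 2-day compound treatment.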
A short description of test [3]: qHTS Assay for Lipid Storage Modulators (AID 1519; calls by dose curve; as to activity change, negative = inhibition: % is scaled to controls: 0 for no effect and ±100 for the full control effect). The following applies: Drosophila S3 cells, BODIPY lipid droplet/cell ratio, laser cytometry, cells loaded with oleic acid; for activity change, negative = inhibition: at 57.5 µM (top of the series). The method, boiled down:
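Cells seeded at 5,000 per well were treated with compounds over a concentration series and loaded with oleic acid (400 uM, as added). Lipid droplet fluorescence (488 nm excitation, 500-530 nm channel) was read by laser-scanning cytometry and normalized to 20 uM Triacsin C.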

Test [4] deals with Ubiquitin carboxyl-terminal hydrolase 1 (Homo sapiens) (UniProt O94782). The test can be described thus: Inhibitors of USP1/UAF1: Pilot qHTS (AID 504865).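 Also: rhodamine fluorescence freed from ubiquitin-rhodamine substrate followed over time; top concentration of the series differs between compounds; % is scaled to controls: 0 for no effect and ±100 for the full control effect; nearly all actives have a fitted effect of over 35% in size.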 The method, boiled down: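 USP1/UAF1 complex (1nM) preincubated with compound 15 min at room temperature, then Ub-Rho substrate (150nM final) added. Fluorescence read kinetically at 480/540 nm, 6 reads every 60 seconds. Buffer: 50mM HEPES pH 7.8, 0.5mM EDTA, 0.1 mg/ml BSA, 1mM TCEP, 0.01% Tween-20.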
Chain of Ubiquitin carboxyl-terminal hydrolase 1 (Homo sapiens) (O94782 whole entry, looked up): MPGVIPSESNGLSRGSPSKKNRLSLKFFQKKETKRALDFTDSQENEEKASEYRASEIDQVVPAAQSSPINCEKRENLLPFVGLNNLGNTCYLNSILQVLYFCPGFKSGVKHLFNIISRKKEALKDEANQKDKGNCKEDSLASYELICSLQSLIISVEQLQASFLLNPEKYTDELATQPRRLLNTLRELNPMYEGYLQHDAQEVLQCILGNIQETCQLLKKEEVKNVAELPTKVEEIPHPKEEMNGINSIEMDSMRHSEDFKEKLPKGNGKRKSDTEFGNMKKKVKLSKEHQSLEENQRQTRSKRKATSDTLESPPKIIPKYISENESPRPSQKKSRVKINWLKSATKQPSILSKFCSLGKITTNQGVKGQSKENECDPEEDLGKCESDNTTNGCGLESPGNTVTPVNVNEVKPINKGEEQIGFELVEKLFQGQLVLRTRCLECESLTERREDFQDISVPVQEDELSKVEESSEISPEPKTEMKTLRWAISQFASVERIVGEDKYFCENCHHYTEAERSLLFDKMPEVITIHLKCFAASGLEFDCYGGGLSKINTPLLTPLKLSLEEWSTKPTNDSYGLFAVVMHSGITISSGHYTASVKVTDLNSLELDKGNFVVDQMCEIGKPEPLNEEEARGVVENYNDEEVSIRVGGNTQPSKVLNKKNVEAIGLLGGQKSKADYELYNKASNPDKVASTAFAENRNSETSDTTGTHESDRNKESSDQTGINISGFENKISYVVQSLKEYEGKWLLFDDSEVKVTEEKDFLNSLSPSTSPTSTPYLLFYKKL
(In general: Quantitative high-throughput screening tests each substance at several concentrations.)

In test [5] the target is Cytochrome P450 3A4 (Homo sapiens) (UniProt P08684). The experiment in a line: qHTS Assay for Inhibitors and Substrates of Cytochrome P450 3A4 (AID 884). Also: % is scaled to controls: 0 for no effect and ±100 for the full control effect; nearly all actives have a fitted effect of over 50% in size. The method, boiled down: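 Luminescent readout of luciferin produced by CYP3A4 (20 nM) dealkylation of Luciferin-PPXE, 25 uM (its KM). NADPH-driven reaction ran 60 min at RT after 10 min compound preincubation; data scaled to 57 uM ketoconazole as 100% inhibition.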
Chain of Cytochrome P450 3A4 (Homo sapiens) (P08684 whole entry, looked up): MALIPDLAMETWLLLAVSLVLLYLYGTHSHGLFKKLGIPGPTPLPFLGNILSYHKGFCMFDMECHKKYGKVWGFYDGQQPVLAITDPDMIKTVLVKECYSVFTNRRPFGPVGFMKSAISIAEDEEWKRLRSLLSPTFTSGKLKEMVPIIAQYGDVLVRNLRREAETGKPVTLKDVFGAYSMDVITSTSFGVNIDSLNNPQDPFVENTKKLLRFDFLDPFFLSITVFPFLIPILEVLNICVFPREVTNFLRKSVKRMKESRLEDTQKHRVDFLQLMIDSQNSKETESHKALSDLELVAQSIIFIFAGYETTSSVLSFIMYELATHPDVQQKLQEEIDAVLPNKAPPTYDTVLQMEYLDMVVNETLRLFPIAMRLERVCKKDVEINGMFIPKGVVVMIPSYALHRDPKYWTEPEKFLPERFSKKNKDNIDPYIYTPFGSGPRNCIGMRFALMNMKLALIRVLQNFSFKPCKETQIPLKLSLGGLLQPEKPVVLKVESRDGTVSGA

The target in test [6] is DNA dC->dU-editing enzyme APOBEC-3G (Homo sapiens) (UniProt Q9HC16). The test can be described thus: qHTS for inhibitors of Vif-A3G interactions: Validation (AID 588379). Also: 0% is about no effect. Summed up: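 Yellow fluorescence (Ex 488, Em 500-530) of Vif-coexpressing HeLa A3G-eYFP cells, scanned by Acumen cytometer, reports blocked A3G degradation. Cells plated at 700/well overnight at 37 deg C before compound addition, then a further overnight compound incubation at 37 deg C.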
Chain of DNA dC->dU-editing enzyme APOBEC-3G (Homo sapiens) (Q9HC16 whole entry, looked up): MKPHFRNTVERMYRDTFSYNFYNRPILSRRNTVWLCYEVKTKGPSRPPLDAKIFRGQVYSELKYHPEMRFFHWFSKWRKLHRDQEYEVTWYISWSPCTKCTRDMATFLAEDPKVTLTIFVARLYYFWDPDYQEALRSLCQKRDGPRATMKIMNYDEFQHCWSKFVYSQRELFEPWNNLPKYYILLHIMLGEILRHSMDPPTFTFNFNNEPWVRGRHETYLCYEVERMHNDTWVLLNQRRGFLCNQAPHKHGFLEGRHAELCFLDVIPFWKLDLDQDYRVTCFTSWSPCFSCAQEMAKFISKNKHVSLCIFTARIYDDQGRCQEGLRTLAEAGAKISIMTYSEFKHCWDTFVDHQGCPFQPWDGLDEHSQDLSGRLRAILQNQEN

The target of test [7] is Cytochrome P450 3A4 (Homo sapiens) (UniProt P08684). The test can be described thus: qHTS Assay for Activators of Cytochrome P450 3A4 (AID 885). Also: nearly all actives have a fitted effect of over 65% in size. The method, boiled down:
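Human CYP3A4 dealkylates Luciferin-PPXE to luciferin, which luciferase detection converts to light. Substrate was at its KM (25uM), buffer 200mM KPO4, reaction 60 min at RT.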

The mark [8] stands for this setting: measured here: cell count channel max response.
[9] abbreviates: measured here: lipid channel max response.

Take `COc1cc2c(c(OC)c1OC)-c1ccc(O)c(=O)cc1C(NC(C)=O)CC2` (centres undefined): the Potency entry in test [1], in test [2] and in test [4] was “inactive” in each case. Also, the activity change, negative = inhibition in test [3] is 7.7% (inactive). In addition, the max response in test [3] (setting [8]) stood at 16.6%; in test [3] (setting [9]) it was 36.3%.

For the compound `CC[C@H]1C2CC3[C@@H]4N(C)c5ccccc5[C@]45C[C@@H](C2[C@H]5O)N3[C@@H]1O` (some centres undefined), in test [5], the Potency entry is “inactive”. Besides, in test [3], the activity change, negative = inhibition was -0.775% (inactive). Besides, the values for the max response in test [3] (setting [8]) and in test [3] (setting [9]) were 15.3% and 14.3%, respectively. Besides, the result in test [6] was inactive.

For `CNC(=O)Oc1cccc2c1OC(C)(C)C2`, the Potency result in test [1], in test [2] and in test [4] was “inactive” each time. Also, the activity change, negative = inhibition in test [3] is 4.9% (inactive). In addition, the values for the max response in test [3] (setting [8]) and in test [3] (setting [9]) were 5.85% and 6.59%, respectively.

For the compound `O=c1cccc2n1CC1CNCC2C1` (centres undefined), the Potency entry in test [1] and in test [2] was “inactive” each time. The activity change, negative = inhibition in test [3] was 8.73% (inactive). The results for the max response in test [3] (setting [8]) and in test [3] (setting [9]) were 7.65% and 18%, respectively. For the same compound, the compound was classed as inactive in test [6].

Turning to `CC1=C2C3OC(=O)[C@H](C)[C@H]3CC[C@@]2(C)C=CC1=O` (some centres undefined), the Potency result in test [7] was “inactive”. Besides, in test [3], the activity change, negative = inhibition was 2.8% (inactive). Further, the max response was determined as 25.6% in test [3] (setting [8]) and 29.5% in test [3] (setting [9]). Further, in test [6], the compound was classed as inactive.

Consider `O=C(O)c1nn(Cc2ccc(Cl)c(Cl)c2)c2ccccc12`, for which the Potency result in test [1], in test [2] and in test [4] was “inactive” each time. Further, the activity change, negative = inhibition in test [3] was 4.27% (inactive). Also, the max response in test [3] (setting [8]) turned out to be 10.4%; in test [3] (setting [9]), 16.9%.
